Results: PubChem BioAssay (Tox21)
Inconclusive results are not listed. Active and inactive are the calls of the source. Unless noted, calls follow the shape of the dose curve; as a rule, active = well fitted curve in the direction sought with a large enough effect in the repeat runs; inconclusive = weak or mixed curves; inactive = no such curve, though single readings can be large; an effect the other way counts as inactive or inconclusive.

How the values were obtained:
[1] = qHTS assay for small molecules that induce genotoxicity in human embryonic kidney cells expressing luciferase-tagged ATAD5 (AID 651632); also: nearly all actives have a fitted effect of over 15% in size
Procedure, shortened: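 ATAD5-luc HEK293T, 2,000 cells/well; cpd or DMSO pin-transferred; 16 hr, 37C/5% CO2; Amplite 30 min RT; luminescence.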

[2] = qHTS assay for small molecule agonists of the p53 signaling pathway - cell viability (AID 651633; calls by dose curve;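 also: p53RE-bla HCT reporter cells with a stable beta-lactamase p53 reporter; series mostly up to about 83 µM; nearly all actives have a fitted effect of over 30% in size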)
Procedure, shortened: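 p53RE-bla cells, seeded at 4,000 per well and rested 5 h at 37 C/5% CO2, received compounds in DMSO for 16 h at 37 C. CellTiter-Glo was then added, and luminescence was read after 30 min at room temperature to gauge cytotoxicity.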

[3] = qHTS assay for small molecules that induce genotoxicity in human embryonic kidney cells expressing luciferase-tagged ATAD5 - cell viability (AID 651634; calls by dose curve; also: nearly all actives have a fitted effect of over 25% in size; also: potency is read from the fitted curve at half-maximal effect)
Procedure, shortened: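 Fluorescence from CellTiter-Fluor, reporting protease activity within live cells, served as the viability read-out. HEK293T cells carrying luciferase-tagged ATAD5 had been treated with compound for 15.5 hr at 37C.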

[4] = qHTS assay for small molecule disruptors of the mitochondrial membrane potential - cell viability (AID 720634; calls by dose curve;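 also: human HepG2 liver cancer cells; series mostly up to about 83 µM; nearly all actives have a fitted effect of over 20% in size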)
Procedure, shortened: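 Cells: HepG2, 2,000/well, attached overnight. Compound 1 hr, 37 C/5% CO2. +m-MPI dye, +CellTiter-Glo 30 min RT. Readout: luminescence (ATP).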

[5] = qHTS assay to test for compound auto fluorescence at 590 nm (red) in HepG2 cells (AID 720674)
Procedure, shortened: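 Rose Bengal sodium served as the red fluorophore standard. HepG2 monolayers (overnight attachment, MEM with 10% FBS) were exposed to test compounds for 1 hr at 37 C and read at Ex 540/Em 590 nm.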

[6] = qHTS assay to test for compound auto fluorescence at 535 nm (green) in HepG2 cells (AID 720675)
[7] = qHTS assay to test for compound auto fluorescence at 460 nm (blue) in HEK293 cells (AID 720678)
Procedure, shortened: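 Auto fluorescence in the blue band was quantified as triamterene equivalency. HEK293 cells were seeded at 2,000/well, dosed after a 4-5 hr attachment, and kept overnight at 37C before the 405/460 nm reading.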

[8] = qHTS assay to test for compound auto fluorescence at 590 nm (red) in HEK293 cells (AID 720679)
Procedure, shortened: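 Autofluorescence equivalency to Rose Bengal sodium, 540/590nm, in HEK293 cells exposed overnight to 23 nL compound per well.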

[9] = qHTS assay to test for compound auto fluorescence at 535 nm (green) in HEK293 cells (AID 720680)
[10] = qHTS assay to test for compound auto fluorescence at 460 nm (blue) in HEK293 cell free culture (AID 720681)
Procedure, shortened: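 Test compounds were pinned into cell-free culture medium (DMEM with 10% FBS) and fluorescence was read directly at Ex/Em 405/460 nm. Signals were expressed as fluorescence equivalents of triamterene, with DMSO vehicle as control.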

[11] = qHTS assay to test for compound auto fluorescence at 535 nm (green) in HEK293 cell free culture (AID 720682)
Procedure, shortened: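 No cells present: wells hold DMEM supplemented with 10% FBS, into which compound or vehicle is pinned. Green emission is then recorded (485 nm excitation, 535 nm emission) and scaled to fluorescein.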

[12] = qHTS assay to test for compound auto fluorescence at 590 nm (red) in HEK293 cell free culture (AID 720683)
Procedure, shortened: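 Tox21 10K library compounds were pinned into cell-free DMEM with 10% FBS and fluorescence was read at excitation 540 nm. Activity is expressed as Rose Bengal sodium equivalency.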

[13] = qHTS assay to test for compound auto fluorescence at 590 nm (red) in HepG2 cell free culture (AID 720684)
Procedure, shortened: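 Red fluorescence (540 nm excitation, 590 nm emission) was measured after compound transfer into cell-free MEM supplemented with 10% FBS. Values are equivalencies against Rose Bengal sodium.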

[14] = qHTS assay to test for compound auto fluorescence at 460 nm (blue) in HepG2 cell free culture (AID 720685)
Procedure, shortened: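 Compound (23 nL) or DMSO pinned into cell-free MEM with 10% FBS; blue fluorescence read at 405/460 nm excitation/emission, expressed as auto-fluorescence equivalency to triamterene.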

[15] = qHTS assay to test for compound auto fluorescence at 460 nm (blue) in HepG2 cells (AID 720687)
Procedure, shortened: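 Cells (2,000/well in MEM with 10% FBS) attached overnight at 37 C, then were exposed to compound or DMSO for 1 hr at 37 C, 5% CO2. Fluorescence read at Ex/Em 405/460 nm, expressed as triamterene-equivalent signal.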

[16] = target: Glucocorticoid receptor (Homo sapiens) (UniProt P04150); experiment: qHTS assay to identify small molecule agonists of the glucocorticoid receptor (GR) signaling pathway (AID 720691; active = well fitted activation curve with a large enough effect in the signal ratio in the repeat runs, not every such curve was filed as active; the % refers to the signal ratio)
Procedure, shortened: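 Fluorescence intensity from LiveBLAzer B/G FRET substrate (2 h, room temperature) reports beta-lactamase expression driven by the glucocorticoid response element in GR-bla HeLa cells after 18 h compound exposure at 37 C.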

[17] = target: Glucocorticoid receptor (Homo sapiens) (UniProt P04150); experiment: qHTS assay to identify small molecule antagonists of the glucocorticoid receptor (GR) signaling pathway (AID 720692; active = well fitted inhibition curve with a large enough effect in the signal ratio in the repeat runs, not every such curve was filed as active; the % refers to the signal ratio)
Procedure, shortened: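 HeLa GR-bla cells; cmpd + dex 5 nM final, 18 h 37 C; LiveBLAzer B/G FRET substrate 2 h RT; fluorescence intensity read. Antagonist mode, qHTS.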

[18] = qHTS assay for small molecule disruptors of the mitochondrial membrane potential (AID 720635)
Procedure, shortened: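 HepG2 cells (2,000/well) attached overnight at 37C, then took compound for 1 hr at 37C, 5% CO2. Mito-MPS dye was added for 30 min; fluorescence was read at 490/535 nm (monomers) and 540/590 nm (aggregates).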

[19] = qHTS assay to test for compound auto fluorescence at 535 nm (green) in HepG2 cell free culture (AID 720686)
% is scaled to controls: 0 for no effect and ±100 for the full control effect.

Glucocorticoid receptor (Homo sapiens), sequence (P04150 whole entry, looked up): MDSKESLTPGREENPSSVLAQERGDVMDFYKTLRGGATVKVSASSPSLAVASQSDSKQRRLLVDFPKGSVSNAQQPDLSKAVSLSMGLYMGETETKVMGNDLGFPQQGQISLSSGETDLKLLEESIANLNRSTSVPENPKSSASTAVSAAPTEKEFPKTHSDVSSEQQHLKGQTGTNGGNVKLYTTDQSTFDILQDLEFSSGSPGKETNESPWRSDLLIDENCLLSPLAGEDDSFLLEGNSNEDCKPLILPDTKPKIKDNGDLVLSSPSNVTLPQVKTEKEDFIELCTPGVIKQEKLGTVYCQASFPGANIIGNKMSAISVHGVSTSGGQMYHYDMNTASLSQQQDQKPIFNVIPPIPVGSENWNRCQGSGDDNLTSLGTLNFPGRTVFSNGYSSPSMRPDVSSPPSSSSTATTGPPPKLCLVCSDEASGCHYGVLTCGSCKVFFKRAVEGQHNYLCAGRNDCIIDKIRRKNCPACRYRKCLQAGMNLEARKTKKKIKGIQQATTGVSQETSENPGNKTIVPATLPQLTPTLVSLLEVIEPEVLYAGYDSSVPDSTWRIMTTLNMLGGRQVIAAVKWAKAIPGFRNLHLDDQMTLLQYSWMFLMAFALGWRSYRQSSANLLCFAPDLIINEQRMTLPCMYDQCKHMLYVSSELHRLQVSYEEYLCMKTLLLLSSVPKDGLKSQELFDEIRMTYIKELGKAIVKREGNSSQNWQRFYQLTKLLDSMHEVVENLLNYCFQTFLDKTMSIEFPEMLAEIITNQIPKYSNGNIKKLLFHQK

CCC(CO)CO
inactive: outcome [1] | outcome [2] | Potency [3] | outcome [4] | outcome [5] | outcome [6] | outcome [7] | outcome [8] | outcome [9] | outcome [10] | outcome [11] | outcome [12] | outcome [13] | outcome [14] | outcome [15] | Potency [16] | outcome [17]

COc1cc([N+](=O)[O-])ccc1N
active: Potency [3] 54.5 µM
inactive: outcome [1] | outcome [2] | outcome [4] | Potency [18] | outcome [5] | outcome [6] | outcome [8] | outcome [9] | outcome [10] | outcome [11] | outcome [12] | outcome [13] | outcome [14] | outcome [19] | outcome [15] | Potency [16] | outcome [17]

O=S(=O)(O)SSS(=O)(=O)O
inactive: outcome [1] | outcome [2] | Potency [3] | outcome [4] | outcome [5] | outcome [6] | outcome [7] | outcome [8] | outcome [9] | outcome [10] | outcome [11] | outcome [12] | outcome [13] | outcome [14] | outcome [19] | outcome [15]

COC(/C=C(\C)CCC=C(C)C)OC
inactive: outcome [1] | outcome [2] | Potency [3] | outcome [4] | Potency [18] | outcome [5] | outcome [6] | outcome [7] | outcome [9] | outcome [10] | outcome [11] | outcome [12] | outcome [13] | outcome [14] | outcome [19] | outcome [15] | Potency [16] | outcome [17]

OC[C@@H](O)[C@H](O)[C@@H](O)[C@@H](O)CO
inactive: outcome [1] | outcome [2] | Potency [3] | outcome [4] | outcome [5] | outcome [6] | outcome [7] | outcome [8] | outcome [9] | outcome [10] | outcome [11] | outcome [12] | outcome [13] | outcome [14] | outcome [19] | outcome [15]

CC(=O)Nc1ccc(C)cc1
inactive: outcome [1] | outcome [2] | Potency [3] | outcome [4] | outcome [5] | outcome [6] | outcome [7] | outcome [8] | outcome [9] | outcome [10] | outcome [11] | outcome [12] | outcome [13] | outcome [14] | outcome [19] | outcome [15]

CCN(CCO)c1cccc(C)c1
inactive: outcome [1] | outcome [2] | Potency [3] | outcome [4] | Potency [18] | outcome [5] | outcome [6] | outcome [7] | outcome [8] | outcome [10] | outcome [11] | outcome [12] | outcome [13] | outcome [14] | outcome [15]

CO[Si](CCCS)(OC)OC
inactive: outcome [1] | outcome [2] | Potency [3] | outcome [4] | Potency [18] | outcome [5] | outcome [6] | outcome [8] | outcome [9] | outcome [10] | outcome [11] | outcome [12] | outcome [13] | outcome [14] | outcome [19] | outcome [15] | Potency [16] | outcome [17]

NCCc1ccn[nH]1
inactive: outcome [1] | outcome [2] | Potency [3] | outcome [4] | Potency [18] | fluorescence, relative to Rose Bengal [5] 0.0089% [at 18.6 µM] | fluorescence, % of fluorescein control [6] 0.0074% [at 18.6 µM] | fluorescence, % of triamterene [7] -0.006% [at 18.6 µM] | fluorescence, % of fluorescent control [10] -0.0158% [at 18.6 µM] | activity change [11] 0.0838% [at 18.6 µM] | fluorescence, % of fluorescent control [12] -0.0073% [at 18.6 µM] | fluorescence, % of Rose Bengal [13] 0.001% [at 18.6 µM] | fluorescence, % of fluorescent control [14] -0.0614% [at 18.6 µM] | fluorescence, % of fluorescein control [19] -0.0021% [at 18.6 µM] | fluorescence, % of fluorescent control [15] -0.0013% [at 18.6 µM] | outcome [17]

Nc1ccnc(=O)[nH]1
inactive: outcome [1] | outcome [2] | Potency [3] | outcome [4] | Potency [18] | outcome [5] | outcome [6] | outcome [7] | outcome [8] | outcome [9] | outcome [10] | outcome [11] | outcome [12] | outcome [13] | outcome [14] | outcome [19] | outcome [15] | Potency [16] | outcome [17]

C1=CCC(c2ccccc2)CC1 (stereo not given)
inactive: outcome [1] | outcome [2] | Potency [3] | outcome [4] | Potency [18] | outcome [5] | outcome [6] | outcome [7] | outcome [8] | outcome [9] | outcome [10] | outcome [11] | outcome [12] | outcome [13] | outcome [14] | outcome [19] | outcome [15] | Potency [16]

CC(C)(c1ccc(Oc2ccc3c(c2)C(=O)OC3=O)cc1)c1ccc(Oc2ccc3c(c2)C(=O)OC3=O)cc1
inactive: outcome [1] | outcome [2] | Potency [3] | outcome [4] | outcome [5] | outcome [6] | outcome [7] | outcome [8] | outcome [9] | outcome [10] | outcome [11] | outcome [12] | outcome [13] | outcome [14] | outcome [19] | outcome [15] | Potency [16] | outcome [17]

O=C1NC2NC(=O)NC2N1 (stereo not given)
inactive: outcome [1] | outcome [2] | Potency [3] | outcome [4] | Potency [18] | outcome [5] | outcome [6] | outcome [7] | outcome [8] | outcome [9] | outcome [10] | outcome [11] | outcome [12] | outcome [13] | outcome [14] | outcome [15]

C=C[C@@H](C)CCC=C(C)C
inactive: outcome [1] | outcome [2] | Potency [3] | outcome [4] | Potency [18] | outcome [5] | outcome [7] | outcome [8] | outcome [9] | outcome [10] | outcome [11] | outcome [12] | outcome [13] | outcome [14] | outcome [19] | outcome [15] | Potency [16] | outcome [17]

CCC(C)N (stereo not given)
inactive: outcome [1] | outcome [2] | Potency [3] | outcome [4] | Potency [18] | outcome [5] | outcome [6] | outcome [9] | outcome [10] | outcome [11] | outcome [12] | outcome [13] | outcome [14] | outcome [19] | outcome [15] | Potency [16]
